High-throughput results as filed in PubChem.
Compounds with a hit are over-represented: about 3.1% of the library has one in this group of screens.
HIF-2a inh: HIF-2a inhibition; 786-0 RCC cells HIF-2a reporter, luciferase luminescence, overnight; inhibition, % at 18.8 µM; hit rate 0.72% among 360,000; AID 624352;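 active = inhibition of the luminescence signal of 40% or more relative to plate controls, in a single-dose primary screen at 18.75 µM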
C8 TRAIL sens: sensitizes caspase-8 expressing cells to TRAIL; inhibition (viability loss, TRAIL sensitization), % at 10 µM; AID 624354; hit rate 1% among 360,000; NB7+C8 cells + TRAIL, ATPlite viability luminescence;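 active = compounds causing at least 50% loss of cell viability in the single-dose screen, relative to plate controls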
KKLEB cytotox: reduces viability of KKLEB cystic fibrosis airway cells; activity change (cytotoxicity), % at 5 µM; hit rate 0.36% among 360,000; KKLEB CF airway cells viability, ATPlite luminescence, overnight; stronger effect = lower value; cells stimulated with P. aeruginosa culture filtrate;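 active = corrected activity change at or below -50% at 5 µM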
PPC-1+TRAIL kill: PPC-1 cancer cell killing with TRAIL present. PPC-1 cells + TRAIL, ATPLite viability luminescence. cell killing (% activity), % at 4 µM or 5 µM. hit rate 0.41% among 220,000. AID 1443;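 active = cell killing above 50% in the first pass at 4 µM, then a duplicate retest at 5 µM averaging 50% or more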;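 also: plate controls were cells with TRAIL plus DMSO for no effect and medium-only wells lacking cells for full effect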
Peg3 prom inh: reduces Peg3 promoter-driven luciferase expression in HeLa; HeLa PEG-Prom luciferase reporter, luminescence, overnight; inhibition, % at 20 µM; hit rate 1.7% among 360,000; AID 588405;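 active = inhibition of at least 50% at 20 µM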
CF NFkB block: blocks PAF-induced NF-kB reporter in cystic fibrosis cells | KKLEB NF-kB-GFP reporter, GFP fluorescence overnight | inhibition, % at 5 µM | hit rate 0.86% among 360,000 | AID 588850;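 active = at least 50% inhibition at 5 µM, scaled per plate between neutral and stimulator controls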;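 also: PAF is a Pseudomonas aeruginosa culture filtrate used as stimulus; plate controls were PAF-stimulated DMSO wells for no effect and unstimulated DMSO wells for full effect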
Starred values were filed as active, the others as inactive; / = no result given.

SMILES | HIF-2a inh | C8 TRAIL sens | KKLEB cytotox | PPC-1+TRAIL kill | Peg3 prom inh | CF NFkB block
O=C(/C=C/c1ccnc2ccccc12)c1cccs1 | -97.5 | 30.9 | -14.0 | 26.2 | 101.7* | 60.9*
COc1ccccc1C(=O)Nc1nnc(SCC(=O)NCc2ccco2)s1 | -90.2 | 16.3 | 22.3 | / | -190.4 | -39.7
CCOC(=O)COc1ccc(-c2nnc(-c3ccccc3)o2)cc1 | 9.0 | 49.0* | 5.5 | 31.7 | -23.0 | 10.5
CCN1CCN(C2=C(NS(=O)(=O)c3ccc(NC(C)=O)cc3)C(=O)c3ccccc3C2=O)CC1 | -5.8 | 36.6 | -3.6 | / | -20.5 | 28.9
C[C@H](CO)N1C[C@H](C)[C@@H](CN(C)C(=O)Nc2ccc(C(F)(F)F)cc2)Oc2c(NC(=O)Nc3ccc4c(c3)OCO4)cccc2C1=O | -1.3 | 4.9 | 20.5 | / | -8.5 | -53.1
COc1cc(/C=N/NC(=O)c2ccccc2O)ccc1OCC(=O)Nc1ccccc1 | -54.3 | -1.6 | -3.8 | / | -193.2 | 10.3
COc1ccc(-n2cc(C(=O)c3ccccc3O)cn2)cc1 | -72.3 | 50.2* | -10.4 | 16.5 | -32.8 | 0.9
CSc1ccc(CN2CCC(C)(Oc3ccccc3F)C2)cc1 (stereo not drawn) | 2.5 | -6.1 | 1.3 | / | -18.8 | -0.7
COc1ccc(Cn2cc3c(-c4ccc(F)cc4)nnc-3c3cc(OC)c(OC)cc32)cc1 | -13.2 | 43.4 | -43.1 | 10.5 | 100.7* | -70.1
CCOC(=O)c1[nH]c2cc3c(cc2c1NC(=O)CN1CCc2ccccc2C1)OCO3 | -7.6 | 17.9 | -4.0 | 30.6 | 67.6* | -2.4
CN(C)CCCN1C(=O)c2cccc3c([N+](=O)[O-])ccc(c23)C1=O | 19.7 | 20.0 | 4.1 | 28.6 | 90.5* | 0.1
Oc1ccccc1-c1n[nH]c(-c2ccccc2O)n1 | -179.1 | 60.2* | 0.2 | / | -186.2 | 18.1
Cc1cc(NC(=O)c2ccccc2-c2ccccc2C(=O)O)no1 | 7.2 | 7.8 | 3.6 | 50.3* | -1.7 | -14.6
Cc1ccccc1-c1nc2sc3c(c2c(=O)n1N)CCCC3 | -127.2 | 53.8* | -13.4 | -1.8 | -246.8 | -18.0
COc1ccc(CCNC(=O)C2CCN(Cc3nc(-c4cccc(Cl)c4)oc3C)CC2)cc1OC | -17.0 | 54.4* | -10.6 | 18.5 | 13.3 | 16.7
Cc1ccc2nc(N3C(=O)CNC3=S)sc2c1 | -226.1 | 31.8 | -8.6 | 33.9 | -166.4 | 13.9
Cc1cc(C)cc(OCC(O)CN2CCC(CN3C(=O)c4cccc5cccc(c45)C3=O)CC2)c1 (stereo not drawn) | 8.5 | 11.8 | -8.7 | / | 75.2* | -11.7
C=CC(=O)Nc1cccc(Nc2nc(N[C@H]3CC[C@H](N(C)C)CC3)nc3c2ncn3C(C)C)c1 | 71.5* | 82.7* | -70.0* | / | 101.7* | 84.6*
COC(=O)c1ccc(-c2nc3cc(Cl)c(N)cc3s2)cc1 | -92.2 | 83.0* | -52.8* | 32.7 | 43.0 | -20.3
COc1ccc(Nc2nc(C)cc(=O)[nH]2)cc1 | 18.8 | 1.3 | 3.0 | -13.5 | 3.5 | 0.4
Cc1c(O)ccoc1=O | 11.9 | 0.0 | 7.0 | 22.2 | 15.6 | -10.0
Cc1oc(-c2nc3ccccc3n2C)cc1C(=O)c1ccccc1 | -26.9 | 79.7* | -43.0 | 18.7 | -53.1 | 0.0
CCc1ccc(-c2cc(C(=O)O)c3ccccc3n2)s1 | -205.7 | 68.3* | -2.2 | / | -161.9 | 6.6
Cc1c(C(=O)OCC2CCCO2)[nH]c2c1C(=O)CC(c1ccco1)C2 (stereo not drawn) | -19.6 | 26.9 | 0.9 | 20.6 | -4.4 | 5.2
O=[N+]([O-])c1c(NCCCO)cc(Sc2nc3ccccc3s2)c2nonc12 | 34.6 | -3.8 | 13.3 | 39.7 | 100.7* | -20.4
SMILES | HIF-2a inh | C8 TRAIL sens | KKLEB cytotox | PPC-1+TRAIL kill | Peg3 prom inh | CF NFkB block
O=C(N/N=C/c1cn(-c2ccccc2)nc1-c1cccs1)c1ccncc1 | -171.2 | 3.8 | -1.4 | 22.7 | -95.4 | -14.9
CCN(CC)CCNc1c(C)cc(CO)c(Cl)c1C | 20.3 | 5.4 | -7.2 | / | 71.7* | 12.6
Cc1ccc(Nc2nc(N)c3ccccc3n2)cc1C | -26.4 | 78.9* | -54.4* | / | -19.8 | -3.1
O=C(/C=C/c1ccccc1Br)c1ccc2c(c1)OCO2 | -230.6 | -18.2 | -3.9 | / | -106.1 | -1.4
CCOc1cc(N2CCOCC2)c(OCC)cc1NC(=O)c1ccc(OC)cc1 | 6.6 | -1.4 | -13.4 | 0.5 | 9.5 | 0.9
CN(C=O)c1ccc(CSc2ccccc2)cc1 | -284.7 | -5.5 | -10.6 | / | -335.7 | -9.0
CN1CCN(c2ccc(-c3cccc(NC(=O)COc4ccccc4)c3)nn2)CC1 | -116.0 | 64.4* | -0.2 | / | -153.2 | -23.4
CC12CCC(=O)C=C1CCC1C2C(O)CC2(C)C1CCC2(O)C(=O)CO (stereo not drawn) | 23.7 | -8.9 | 21.0 | / | -15.2 | 61.2*
COc1ccccc1/C=C/C(=O)c1cc(Br)ccc1OC(=O)c1ccco1 | 87.2* | 31.8 | -14.6 | / | 19.0 | 11.4
Cc1ccccc1OCCC(=O)Nc1ccc2c(C)cc(=O)oc2c1 | -20.0 | -15.3 | 13.4 | / | -17.7 | -17.4
COc1ccc(-c2cnc3c(NC=O)cc(-c4cc(OC)c(OC)c(OC)c4)cn23)cc1OC | -0.7 | 13.7 | -24.7 | / | 64.8* | -9.0
CCOC(=O)COc1ccc2nsnc2c1 | 15.5 | 2.5 | 9.1 | 10.2 | -2.3 | -2.6
Cc1ccc(Cn2ccc(NC(=O)CCSc3nc(-c4ccco4)cc(C(F)(F)F)n3)n2)cc1 | 6.5 | 6.7 | -4.4 | -14.1 | 31.2 | 4.0
Cc1ccc(SCC(=O)Nc2nnc(C(C)(C)C)s2)cc1 | -16.6 | -6.6 | -2.7 | / | -10.7 | -17.4
CCC[C@H](CN[C@@H](CNC)[C@H](C)O)NCCc1ccc(OC)cc1 | 7.6 | -17.2 | 0.7 | / | -2.8 | -7.4
COc1ccc(OCCN2CCC(C(=O)NC(c3ccc(F)cc3)c3ncccc3C)CC2)cc1 (stereo not drawn) | -4.7 | -11.6 | -2.1 | / | -10.0 | -0.8
COc1cc(-c2cc(-c3ccccc3)nc(SCC(=O)Nc3nccs3)c2C#N)cc(OC)c1OC | 16.3 | 3.4 | -31.0 | 33.0 | -2.6 | 30.9
COc1cccc(N/C=C/C(=O)c2ccc(C)cc2)c1 | -209.7 | 63.5* | -24.3 | / | -222.0 | -8.9
NC(=S)n1[nH]c(-c2ccc([N+](=O)[O-])cc2)c(N=Nc2ccc(Cl)cc2)c1=O | -43.7 | 58.9* | -23.8 | 26.4 | 21.5 | -17.8
COc1cc(/C=C2\C(=O)ON=C2c2ccccc2)cc(Br)c1O | 51.3* | -0.5 | 8.2 | / | 51.3* | 40.8
